The source of these data is PubChem BioAssay (Tox21).

Experiment [1] can be described thus: qHTS RealTime-Glo MT Cell Viability Assay in HEK293 cells - 40 hour (AID 1224874). Also: nearly all actives have a fitted effect of over 50% in size. Also: potency is read from the fitted curve at half-maximal effect. The conditions noted are these: RealTime-Glo luminescence; max response: stronger effect = lower value. The procedure, abridged:
(§1)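 Luminescence readout at each listed time point; HEK293, 600 cells/well, RealTime-Glo MT reagent added with cells; compounds pinned (23 nL in DMSO) after 5 h at 37 C; continuous culture at 37 C.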
On the technique in general: In qHTS, concentration-response curves come from the screen itself.

The nature of experiment [2]: A CellTox Green Cytotoxicity Assay to monitor cytotoxicity in HEK293 cells - 24 hour (AID 1224875). Also: series mostly up to about 77 µM; nearly all actives have a fitted effect of over 45% in size. The procedure, abridged: (§2)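 Read-out: fluorescence of a cell-impermeant cyanine dye staining DNA of dead cells, proportional to cytotoxicity. HEK293, 600 cells/well with reagent, compound (23 nL DMSO) added after 5 h; reads at 0, 8, 16, 24, 32, 40 h.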
The nature of experiment [3]: A CellTox Green Cytotoxicity Assay to monitor cytotoxicity in HepG2 cells - 16 hour (AID 1224876). Also: nearly all actives have a fitted effect of over 45% in size. The procedure, abridged: (§3)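 HepG2, 600 cells/well premixed w/ CellTox Green; 5 h settle, 37 C/5% CO2; pintool cpd add (DMSO); 37 C, 40 h; fluorescence read at 0, 8, 16, 24, 32, 40 h.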
A short description of experiment [4]: qHTS RealTime-Glo MT Cell Viability Assay in HepG2 cells - 32 hour (AID 1224877). Also: nearly all actives have a fitted effect of over 55% in size. Also: potency is read from the fitted curve at half-maximal effect. The procedure, abridged: (§4)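 HepG2 suspension premixed with RealTime-Glo reagents is plated at 600 cells per well and left 5 h at 37 C/5% CO2. Compounds in DMSO then go in, and bioluminescence reflecting viable cell number is recorded over 40 h.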
Experiment [5] in a line: A CellTox Green Cytotoxicity Assay to monitor cytotoxicity in HepG2 cells - 24 hour (AID 1224878). Also: nearly all actives have a fitted effect of over 45% in size. Also: potency is read from the fitted curve at half-maximal effect. The procedure, abridged: as §3
Experiment [6] can be described thus: A CellTox Green Cytotoxicity Assay to monitor cytotoxicity in HepG2 cells - 40 hour (AID 1224879). Also: nearly all actives have a fitted effect of over 40% in size. Also: potency is read from the fitted curve at half-maximal effect. The procedure, abridged:
as §3

A short description of experiment [7]: qHTS RealTime-Glo MT Cell Viability Assay in HEK293 cells - 0 hour (AID 1224880). Also: top concentration of the series differs between compounds; nearly all actives have a fitted effect of over 45% in size. In a few lines:
as §1

Experiment [8] can be described thus: A CellTox Green Cytotoxicity Assay to monitor cytotoxicity in HEK293 cells - 32 hour (AID 1224881). Also: nearly all actives have a fitted effect of over 40% in size. The procedure, abridged: as §2
Experiment [9] can be described thus: A CellTox Green Cytotoxicity Assay to monitor cytotoxicity in HepG2 cells - 0 hour (AID 1224882). Also: nearly all actives have a fitted effect of over 35% in size. The procedure, abridged: as §3
A short description of experiment [10]: A CellTox Green Cytotoxicity Assay to monitor cytotoxicity in HepG2 cells - 32 hour (AID 1224883). Also: nearly all actives have a fitted effect of over 50% in size. Also: potency is read from the fitted curve at half-maximal effect. The procedure, abridged: as §3
A short description of experiment [11]: A CellTox Green Cytotoxicity Assay to monitor cytotoxicity in HEK293 cells - 8 hour (AID 1224884). Also: nearly all actives have a fitted effect of over 35% in size. The procedure, abridged: as §2
Experiment [12] can be described thus: qHTS RealTime-Glo MT Cell Viability Assay in HepG2 cells - 16 hour (AID 1224885). Also: nearly all actives have a fitted effect of over 50% in size. The procedure, abridged: as §4
A short description of experiment [13]: qHTS RealTime-Glo MT Cell Viability Assay in HEK293 cells - 24 hour (AID 1224886). Also: top concentration of the series differs between compounds; nearly all actives have a fitted effect of over 50% in size. In a few lines:
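Reads taken at 0, 8, 16, 24, 32 and 40 h from the same wells. HEK293 cells (600/well) carried RealTime-Glo reagents from seeding, with compound added after a 5 h settle at 37 C.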

Experiment [14] can be described thus: qHTS RealTime-Glo MT Cell Viability Assay in HEK293 cells - 8 hour (AID 1224887). The procedure, abridged:
as §1

Experiment [15] is described as follows: A CellTox Green Cytotoxicity Assay to monitor cytotoxicity in HEK293 cells - 16 hour (AID 1224888). Also: nearly all actives have a fitted effect of over 35% in size. The procedure, abridged: as §2
A short description of experiment [16]: qHTS RealTime-Glo MT Cell Viability Assay in HepG2 cells - 0 hour (AID 1224889). Also: nearly all actives have a fitted effect of over 50% in size. In a few lines:
as §4

The nature of experiment [17]: A CellTox Green Cytotoxicity Assay to monitor cytotoxicity in HepG2 cells - 8 hour (AID 1224890). Also: nearly all actives have a fitted effect of over 45% in size. The procedure, abridged:
as §3

Experiment [18] can be described thus: qHTS assay to identify small molecule antagonists of the estrogen receptor alpha (ER-alpha) signaling pathway using the BG1 cell line in the presence of 0.1 nM 17-beta-estradiol - cell viability counter screen (AID 1259241). Also: nearly all actives have a fitted effect of over 40% in size. The procedure, abridged:
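In this screen, hormone-deprived VM7Luc4E2 cells were seeded at 4,000 per well, dosed with compound and 0.1 nM estradiol final, and incubated 22 hr at 37C and 5% CO2; fluorogenic live-cell protease signal reported viability.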

Experiment [19] can be described thus: qHTS assay to identify small molecule antagonists of the androgen receptor (AR) signaling pathway using the MDA cell line in the presence of 0.5 nM R1881 - cell viability counter screen (AID 1259242). Also: nearly all actives have a fitted effect of over 45% in size. In a few lines: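 Live-cell protease fluorescence, CellTiter-Fluor, 30 min at 37C. Cells: MDA-kb2, 3,000/well, preincubated 5 hr. Compounds plus 0.5 nM R1881 final, 16 hr, 37C, 0% CO2.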

The structures appear in SMILES notation. Values joined by “and” are separate entries in the source; they are usually repeats but may differ in a detail not shown here. Identical values can stand only once. Results filed as inconclusive are left out. The source holds several records for some structures; these can differ, active in one and inactive in another. Active and inactive are the calls of the source. Calls follow the shape of the dose curve; as a rule, active = well fitted curve in the direction sought with a large enough effect in the repeat runs; inconclusive = weak or mixed curves; inactive = no such curve, though single readings can be large; an effect the other way counts as inactive or inconclusive.
% is scaled to controls: 0 for no effect and ±100 for the full control effect.

As for `Cc1cc(-c2ccc(N)c(C)c2)ccc1N`, the max response in experiment [1] is -20.5% (inactive) and -19.5% (inactive) and -26% (inactive). Moreover, the Potency entry in [2], in experiment [3], in experiment [4], in [8], in experiment [9] and in [11] was “inactive” each time. Moreover, the Potency entry in experiment [12], in experiment [13], in experiment [14], in experiment [15], in experiment [16] and in experiment [17] was “inactive” each time. The Potency entry in [18] and in experiment [19] was “inactive” throughout. The Potency result in [5] was “inactive and 43.6 µM (active)”; in [6], “inactive and 43.6 µM (active)”; in experiment [10], “inactive and 43.6 µM (active)”. Further, the outcome in experiment [7] was inactive.

As to `CC[N+](CC)(CC)CC`, the max response in experiment [1] was 2.86% (inactive) and 1.18% (inactive) and -0.431% (inactive). Further, the Potency entry in experiment [2], in experiment [3], in experiment [4], in [5], in experiment [6] and in experiment [8] was “inactive” each time. For the same compound, the Potency entry in experiment [9], in experiment [10], in experiment [11], in [12], in experiment [13] and in experiment [14] was “inactive” throughout. The Potency entry in experiment [15], in [16], in [18] and in experiment [19] was “inactive” in each case. Further, the compound was called inactive in experiment [7].

`CC(Cl)(Cl)C(=O)O`: in [1], the max response is 2.34% (inactive) and 8.45% (inactive) and 2.19% (inactive). The Potency entry in [2], in experiment [3], in experiment [4], in experiment [5], in experiment [6] and in [8] was “inactive” in each case. For the same compound, the Potency result in experiment [9], in [10], in experiment [11], in experiment [12], in [13] and in experiment [14] was “inactive” each time. For the same compound, the Potency result in experiment [15], in experiment [16], in experiment [18] and in experiment [19] was “inactive” throughout. Moreover, the result in experiment [7] was inactive.

`CCCCn1cc[n+](C)c1C`: in [1], the max response is -1.35% (inactive) [middle of 6 runs]. In addition, the Potency entry in [2], in experiment [3], in experiment [5], in experiment [6], in experiment [8] and in [9] was “inactive” each time. The Potency result in experiment [10], in [11], in experiment [12], in experiment [13], in [14] and in [15] was “inactive” throughout. Moreover, the Potency result in experiment [16], in experiment [18] and in experiment [19] was “inactive” throughout. In addition, the Potency result in [4] was “inactive and 44.2 µM (active)”. Further, the compound was called inactive in [7].

With `COc1ccccc1N`, the max response in experiment [1] is 3.5% (inactive) [middle of 4 runs]. Further, the Potency result in [2], in [4], in [5], in experiment [6], in [8] and in [9] was “inactive” throughout. The Potency result in experiment [10], in [11], in experiment [12], in experiment [13], in [14] and in [15] was “inactive” throughout. Besides, the Potency result in [16], in experiment [18] and in experiment [19] was “inactive” each time. Further, the compound was called inactive in [7].

Turning to `O=C(O)CCl`, the max response in experiment [1] was 1.08% (inactive) and -1.37% (inactive). Moreover, the Potency result in [2], in experiment [4], in experiment [5], in [6], in [8] and in [9] was “inactive” in each case. Besides, the Potency result in experiment [10], in [11], in experiment [12], in experiment [13], in experiment [14] and in [15] was “inactive” throughout. Also, the Potency result in [16], in [17], in experiment [18] and in experiment [19] was “inactive” each time. In [7], the outcome was inactive.

Take `CCCCCC[n+]1ccccc1`: the Potency in experiment [1] was 27.8 µM (active) [middle of 5 runs]. The max response in [1] is -3.16% (inactive). Moreover, the Potency entry in experiment [2], in [4], in experiment [5], in experiment [6], in [8] and in [9] was “inactive” throughout. For the same compound, the Potency result in experiment [11], in [12], in experiment [13], in experiment [14], in experiment [15] and in experiment [16] was “inactive” in each case. Further, the Potency entry in [18] and in [19] was “inactive” each time. The call in [7] was inactive.

With `COCC(=O)N(c1c(C)cccc1C)C(C)C(=O)OC` (centres undefined), in [1], the max response is 7.37% (inactive) and 3.62% (inactive) and 0.316% (inactive). In addition, the Potency result in [2], in experiment [3], in experiment [4], in [5], in [6] and in experiment [8] was “inactive” throughout. Also, the Potency entry in experiment [9], in [10], in experiment [11], in experiment [12], in experiment [13] and in experiment [14] was “inactive” each time. Also, the Potency result in experiment [15], in experiment [16], in [18] and in [19] was “inactive” each time. The outcome in experiment [7] was inactive.

For `C[N+](C)(C)Cc1ccccc1`, the max response in experiment [1] is 3.99% (inactive) and 18.8% (inactive) and -0.0813% (inactive). In addition, the Potency entry in experiment [2], in [3], in [4], in experiment [5], in experiment [6] and in experiment [8] was “inactive” in each case. Moreover, the Potency entry in [9], in experiment [11], in experiment [12], in experiment [13], in experiment [14] and in experiment [15] was “inactive” throughout. In addition, the Potency entry in experiment [16], in experiment [18] and in [19] was “inactive” in each case. In addition, the outcome in experiment [7] was inactive.

In the case of `O=c1nc(O)n(Cl)c(=O)n1Cl`, the max response in experiment [1] is 3.95% (inactive) and 2.22% (inactive). The Potency result in experiment [2], in experiment [3], in experiment [4], in experiment [5], in experiment [6] and in experiment [8] was “inactive” each time. The Potency entry in experiment [9], in [11], in [12], in experiment [13], in experiment [14] and in [15] was “inactive” throughout. In addition, the Potency entry in experiment [16], in experiment [18] and in experiment [19] was “inactive” throughout. In experiment [7], the outcome was inactive.

Consider `CN(C)[C@@H]1C(=O)C(C(N)=O)=C(O)[C@@]2(O)C(=O)C3=C(O)c4c(O)cccc4[C@@](C)(O)[C@H]3[C@H](O)[C@@H]12`, for which the max response in [1] is 8.46% (inactive) [middle of 4 runs]. Moreover, the Potency entry in experiment [2], in [3], in [4], in [5], in [6] and in [8] was “inactive” each time. Besides, the Potency result in experiment [9], in experiment [11], in [12], in experiment [13], in experiment [14] and in experiment [15] was “inactive” in each case. The Potency result in experiment [16], in experiment [18] and in experiment [19] was “inactive” in each case. In addition, the compound was classed as inactive in experiment [7].
